Data on 16 compounds can be found in PubChem BioAssay (NCATS).

Records with an inconclusive call do not appear. A call without a number means that no potency is given here. Activity calls are given as the source filed them. Calls come from the whole dose curve; as a rule, active = well fitted inhibition curve with a large enough effect; inconclusive = small, poorly fitted or top-dose-only effect; inactive = flat fitted curve, though single readings scatter.
Potency is the fitted concentration of half-maximal effect.

A short description of the test: High Content Imaging Cell-Based qHTS for Inhibitors of the mTORC1 Signaling Pathway in MEF (Tsc2-/-, p53-/-) Cells (AID 2666).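 Note: percent of cells scored positive for phospho-rpS6 Ser235/236 immunostaining by imaging.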 The settings on record: series mostly up to 38.3 µM. An excerpt:
NIH Molecular Libraries Probe Production Centers Network [MLPCN]
NIH Chemical Genomics Center [NCGC]
Assay Submitter (PI): Blenis, John; Hoffman, Greg; Harvard University
NCGC Assay Overview: Thee mammalian target of rapamycin (mTOR) is an intracellular serine/threonine kinase Aberrant regulation of mTOR signaling plays a causative role in a number of human diseases, including cancer, benign tumors such as lymphangioleiomyomatosis (LAM) and Tuberous Sclerosis Complex (TSC), and metabolic diseases such as diabetes and obesity. This project aims to identify inhibitors of ribosomal protein S6 (rpS6) phosphorylation. The phosphorylation of rpS6 is a key event downstream of mTOR activation. The assay uses a phospho-specific antibody of phospho-rpS6 to detect inhibitors of mTOR activation. Mutations in the Tsc1 and Tsc2 genes are the underlying genetic lesions responsible for TSC, causing constitutive activation of the mTORC1 pathway and leading to profound effects on cell metabolism. Aberrant metabolism in cancer has recently received significant attention as a target to develop therapeutic agents in the treatment of cancer1. As Tsc2-/- cells have lost the ability to respond to energy and growth factor deprivation, these cells are unable to properly down regulate cellular biosynthetic processes in response to metabolic stress, and are thus extremely sensitive to glucose deprivation-induced death.2 A central goal of this project is to explore the unique cell survival and metabolic properties of cells with Tsc1 or Tsc2 by screening for compounds that selectively target the Tsc2-/- MEFs by screening both Tsc2-/- and WT MEF cell lines. We hope to better understand these aspects of TSC physiology in order to exploit them for therapeutic benefit.
NCGC IN Cell Assay Protocol:
For quantitative high throughput analysis of mTORC1 signaling, we developed a cell-based assay for immuno-fluorescence based detection of rpS6 phosphorylation on the Acumen Explorer that will be used a platform for the primary small molecule screen. Mouse embryonic fibroblasts (MEFs) are cultured in 1536-well plates using DMEM + 10% FBS. Twenty-four hrs after plating, test compounds (solubilized in DMSO) are delivered and incubated with the cells for 24 hrs at 37 degree Celsius. Following the incubation, media with compound is aspirated and the cells are fixed in 4% paraformaldehyde (PFA) containing PBS + 0.2% TX-100. Next, PFA is aspirated, cells are washed two times with PBS plus 0.2% TX-100 and the cells are blocked for 1 hr at room temperature (blocking buffer: LiCOR Blocking Buffer plus 0.2% TX-100). This is followed by aspiration and staining with Alexa-488 conjugated-phospho-rpS6 Ser235/236 antibody for 2 hours at room temperature (Cell Signaling Technology # 4803, 1:50 dilution in blocking buffer). Cells are washed two times with PBS plus 0.2% TX-100, and stained with 10 uM propidium iodide (PI) for 20-25 minutes for cell number measurement (1:500 dilution of Hoescht staining is also added for IN Cell imaging). Active wells which are selected (based on Acumen results) are imaged on the IN Cell 1000 (GE Healthcare) using the D360/40X and HQ480/40X excitation filters for the Hoechst and Alexa-488 cytoplasmic stains, respectively. The fluorescence emission filters used were HQ460/40M and HQ535/50M for the Hoechst and Alexa-488 cytoplasmic stains, respectively. The normalized phospho-S6 staining is calculated as the ratio of […] for the single concentration rapamycin control ([…] nM) and DMSO columns. […] Inhibition of the pathway is defined based on the normalized phospho-S6 intensity in rapamycin treated cells. Each treatment is reported as the % positive cells in the well, where thresholds are defined by selecting wells with the highest and lowest signal and differentiating between the % non-active and % active populations. […]
For orientation: qHTS replaces the single test concentration by a dilution series.
On to `CC1CC2C3CCC4=CC(=O)C=C[C@]4(C)[C@@]3(F)[C@@H](O)C[C@]2(C)[C@@]1(O)C(=O)CO` (stereo partly specified), for which the Potency entry is “inactive”.

As to `COc1cc2ncnc(Nc3cccc(Cl)c3)c2cc1OC`, the Potency result is “inactive”.

As to `OCc1ccc(-c2nn(Cc3ccccc3)c3ccccc23)o1`, the Potency result is “inactive”.

As to `O=C(O)C1CCCN(CCC=C(c2ccccc2)c2ccccc2)C1` (stereo unspecified), the Potency entry is “inactive”.

Consider `CCCCS(=N)(=O)CCC(N)C(=O)O` (stereo unspecified), for which the Potency entry is “inactive”.

As for `N[C@@H](Cc1ccc(O)c(O)c1)C(=O)O`, the Potency entry was “inactive”.

For the compound `COc1cc2nc(N3CCCN(C)CC3)nc(NC3CCN(Cc4ccccc4)CC3)c2cc1OC`, the Potency is 2610 nM (active).

For the compound `CC(C)NCC(O)c1ccc(NS(C)(=O)=O)cc1` (stereo unspecified), the Potency result is “inactive”.

Consider `CCN(CC)CCn1c(=O)c(Cc2ccc(OC)cc2)nc2ccccc21`, for which the Potency entry was “inactive”.

For `Nc1nc(N)c2nc(CNc3ccc(C(=O)NC(CCC(=O)O)C(=O)O)cc3)cnc2n1` (stereo unspecified), the Potency entry is “inactive”.

Consider `CCN1CCCC1CNC(=O)c1cc(S(N)(=O)=O)ccc1OC` (stereo unspecified), for which the Potency result was “inactive”.

On to `CC(=O)[C@H]1CC[C@H]2[C@@H]3CCC4=CC(=O)CC[C@]4(C)[C@H]3CC[C@]12C`, for which the Potency result was “inactive”.

Turning to `NC(=O)c1ccc2[nH]ccc2c1`, the Potency entry is “inactive”.

Regarding `CC1=C(C(=O)O)N2C(=O)[C@@H](NC(=O)C(N)c3ccccc3)[C@H]2SC1` (stereo partly specified), the Potency entry is “inactive”.

Turning to `NC(=O)c1cccc(N)c1`, the Potency entry was “inactive”.

In the case of `CCN(CC)CC#CCOC(=O)C(O)(c1ccccc1)C1CCCCC1` (stereo unspecified), the Potency entry was “inactive”.
